# Screens: PubChem BioAssay, The Scripps Research Institute Molecular Screening Center
# TEAD-YAP block: TEAD-YAP interaction inhibition. HEK-TIYL cells, TEAD-Gal4/YAP UAS-luciferase luminescence. inhibition, % at 9.12 µM. actives 1.4% (n = 640,000). AID 1259422; in the data active = inhibition above about 32%;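 also: 0% = median of test compound wells and 100% = reference inhibitor wells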
# FBW7 activator: activators of human E3 ligase FBW7 | actives 0.13% (n = 650,000) | AlphaScreen FBW7–phospho-cyclin E peptide binding, activator screen | Q969H0 | normalized activity (activation), % at 26.1 µM; in the data active = normalized activity above about 1.9%;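 also: purified mutant Fbw7 with reduced substrate affinity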
# MITF inh: human MITF inhibition, primary screen; AlphaScreen MITF homodimerization, bead proximity signal; inhibition, % at 2.6 µM; actives 0.91% (n = 650,000); in the data active = inhibition above about 50%;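 also: 0% = vehicle wells with protein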
# GPR151 activ: activates the human receptor GPR151. Q8TDV0. PathHunter beta-arrestin GPR151 cells, luminescence. activation, % at 11.2 µM. actives 1% (n = 650,000). AID 1508602; in the data active = activation above about 4.9%;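 also: 0% = median of compound wells and 100% = cells with positive control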
# Target sequence (Q8TDV0 whole entry, looked up): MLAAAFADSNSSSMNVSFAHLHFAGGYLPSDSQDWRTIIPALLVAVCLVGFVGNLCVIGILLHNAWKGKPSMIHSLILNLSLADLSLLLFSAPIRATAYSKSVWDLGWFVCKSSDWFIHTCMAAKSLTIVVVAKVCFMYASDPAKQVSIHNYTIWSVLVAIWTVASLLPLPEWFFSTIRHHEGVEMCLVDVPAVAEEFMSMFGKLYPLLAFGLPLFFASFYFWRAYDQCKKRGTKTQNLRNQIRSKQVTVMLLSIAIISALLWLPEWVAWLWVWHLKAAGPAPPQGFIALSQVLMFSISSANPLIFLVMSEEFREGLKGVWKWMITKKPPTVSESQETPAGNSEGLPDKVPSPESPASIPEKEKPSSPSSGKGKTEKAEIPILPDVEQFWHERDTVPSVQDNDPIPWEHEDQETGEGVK
# GPR151 conf act: confirmation of human GPR151 activators; activation, % at 11.2 µM; 6,700 tested, under 10 active; GPR151 PathHunter beta-arrestin cells, luminescence, 90 min; % of EA-reagent control over plate median; shares compounds with GPR151 activ;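 active = mean percent activation across replicates above the confirmation screen cutoff of 4.91%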
# GPR119 counter: activates human GPR119 in a GPR151 counter-screen. shares compounds with GPR151 activ. GPR119 PathHunter beta-arrestin cells, luminescence, 90 min; 0 = compound-well median, 100 = enzyme-acceptor control. activation, % at 11.2 µM. actives 0.3% (n = 6,700);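 active = mean percent activation in the counterscreen above 29.09%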;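 also: counterscreen on off-target GPR119 to flag nonselective hits from the GPR151 activator screen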
# An asterisk follows results filed as active; / = not tested or not shown; ! = not confirmed by another sample. Shown are actives, neighbours in structure and some others; about 3.4% of the full set was active somewhere.
SMILES,TEAD-YAP block,FBW7 activator,MITF inh,GPR151 activ,GPR151 conf act,GPR119 counter
CN(C)CCOCCOc1ccc(Cl)cc1C(C)(C)C,-8.3,0.0,3.1,-0.1,/,/
CSCCC(NC(=O)C1CCC(C)CC1)C(=O)NCc1ccccn1 (stereo not drawn),2.3,-0.2,2.7,5.0*,-0.7,6.5
CCCCN(/C=N/S(=O)(=O)c1ccccc1)CCCC,2.8,0.4,47.9,10.6*,0.2,2.2
CC1(C)CC2(CCO1)OC(=O)CC2C(=O)NCc1ccccc1 (stereo not drawn),-5.4,0.1,-10.3,5.6*,0.0,6.5
Cn1ccnc1SCc1cc(=O)c(OC(=O)c2ccc(Br)o2)co1,1.3,-0.3,1.1,0.5,/,/
O=C(O)CCCC(=O)N1CCC2(CC1)OCc1cc(F)ccc1O2,-0.5,0.2,17.3,1.7,/,/
CN(C(=O)Cn1ncc2c1-c1ccccc1OC2)c1ccccc1,22.7,0.3,5.6,-2.4,/,/
CCOC(=O)c1ccc(NC(=O)CSc2nnc(CNC(=O)c3ccco3)n2-c2cccc(C)c2)cc1,17.6,-0.1,-20.2,1.2,/,/
COc1cc(Br)c(/C=C2\C(=O)N(c3ccccc3)N=C2C)cc1OC,-2.6,0.0,12.7,-1.7,/,/
COc1ccccc1OCCCCN1CC(C)OC(C)C1 (stereo not drawn),7.0,0.2,19.2,0.1,/,/
CCC(C)NC(=O)CCNS(=O)(=O)c1ccc2nc(-c3ccccc3)[nH]c2c1 (stereo not drawn),-0.9,-0.2,5.6,7.0*,1.0,-0.6
COC(=O)c1ccc(NC(=O)CC2C(=O)N(C)C(=S)N2Cc2ccc3c(c2)OCO3)cc1 (stereo not drawn),1.6,-0.1,-24.8,1.3,/,/
CCCCCn1c(N)c(C#N)c2nc3ccccc3nc21,6.2,0.1,35.3,8.2*,0.0,2.3
CC(=O)N(C)c1ccccc1NC(=O)CCl,-9.1,-0.1,-12.0,8.7*,0.1,4.1
CN(C)c1ccc(/C=N/NC(=O)c2ccn(C)n2)cc1,-13.4,0.0,12.8,-3.5,/,/
Cc1csc(NC(=O)/C=C/c2cccc(Cl)c2)n1,-34.6,0.0,4.2,5.0*,-0.4,-12.5
COc1ccc(N2CCN(Cc3nnc(-c4ccccc4C)o3)CC2)cc1,-4.7,-0.4,-5.6,0.2,/,/
CC(C)CN1C(=O)C(=O)N(CC(=O)NC2CCCc3ccccc32)C1=O (stereo not drawn),-6.4,0.1,-11.2,-0.4,/,/
O=C1CCC([N+](=O)[O-])C(c2ccc3c(c2)OCO3)N1 (stereo not drawn),-2.5,-0.4,-5.8,7.7*,-0.3,12.9
O=C(Nc1ccc2oc(-c3cncc(Br)c3)nc2c1)C(Cl)(Cl)Cl,-22.8,0.1,7.1,0.8,/,/
O=C(NC(=O)N1CCOCC1)c1ccc(Cn2cc(C(F)(F)F)ccc2=O)cc1,3.2,0.1,-1.9,0.5,/,/
Cc1ccc2nc(CNC3CCN(c4ccc(C(=O)N5CCCC(O)C5)cc4)CC3)cn2c1 (stereo not drawn),19.3,0.1,9.2,-0.5,/,/
COc1ccccc1C(NC(C)=O)c1cc(Cl)c2cccnc2c1O (stereo not drawn),2.6,-0.2,3.3,-0.2,/,/
CCOC(=O)c1c(NC(=O)CSc2n[nH]c(-c3ccccc3)n2)sc(C(C)=O)c1C,4.2,-0.1,6.1,1.9,/,/
c1ccc(Cc2nnc3sc(-c4ccco4)nn23)cc1,-15.7,-0.1,0.9,3.5,/,/
SMILES,TEAD-YAP block,FBW7 activator,MITF inh,GPR151 activ,GPR151 conf act,GPR119 counter
Nc1ncnc(N/N=C/c2cc([N+](=O)[O-])ccc2OC(F)F)c1[N+](=O)[O-],-39.6,0.0,4.1,-0.9,/,/
Cc1cc(C(=O)O/N=C(\N)c2ccc(Br)cc2)ccc1[N+](=O)[O-],0.1,0.0,2.8,6.4*,-1.2,-12.0
COC(=O)c1ccc(C(=O)OC)c(NC(=O)C2CC(=O)N(c3ccc(C)cc3)C2)c1 (stereo not drawn),10.8,0.1,-0.1,0.1,/,/
Oc1cccc2ccc(Nc3ccccn3)nc12,85.9*,-0.3,108.1*,5.1*,-1.2,-7.8
O=C(CN1CCOCC1)Nc1sc2c(c1C(=O)c1ccccc1)CCCC2,7.4,-0.1,-7.8,0.2,/,/
CN(c1ccc(C(=O)N2CCCC2)cc1)S(=O)(=O)c1ccc(Cl)cc1,0.6,0.1,9.9,6.6*,-0.9,-15.5
C=CCn1c(SCCC(C)C)nc2c(c1=O)C1(CCCCC1)Cc1ccccc1-2,-2.4,-0.1,1.3,2.9,/,/
Oc1ccc(C(c2ccc(O)cc2)c2ccc(F)cc2)cc1,7.4,-0.1,5.9,7.7*,-0.5,20.3
Cn1c(SCc2ccccc2)nnc1C1CCCN1C(=O)c1ccc2c(c1)OCO2 (stereo not drawn),-2.1,-0.1,-15.5,5.9*,-0.6,-6.7
COc1cccc(NC(=O)c2cccn(OCc3ccccc3F)c2=O)c1,-16.7,0.1,-30.0,6.2*,-0.1,5.5
Cc1cc(C)cc(NC(=O)c2ccc(Cl)c(Cl)c2)c1,-11.3,-0.1,-13.8,5.4*,-0.5,-3.6
COC(=O)Cn1c2cc(OC)c(OC)cc2c2nc(=O)cc(C)n21,7.2,-0.1,8.6,8.8*,0.3,3.2
COCc1ccc(-c2nccnc2NS(=O)(=O)/C=C/c2ccccc2)cc1,4.1,0.1,-17.7,-0.4,/,/
COc1ccc(C(=O)NC(=S)NCc2ccccc2)cc1,-2.0,-0.1,16.8,10.6*,0.1,-2.3
Fc1cc(-c2ccnc(Nc3ccc(-n4ccnn4)cc3)n2)cc(N2CCOCC2)c1,19.8,0.1,-3.1,0.6,/,/
CCOc1cccc2cc(-c3cn4cc(C)ccc4n3)c(=O)oc12,-36.0,0.1,9.3,10.5*,-1.2,-17.1
O=C(Nc1nc(-c2ccc(I)cc2)cs1)c1ccc(Cl)s1,-0.2,0.1,0.2,5.5*,1.9,19.4
C/C(=N\Nc1ccc([N+](=O)[O-])cc1S(=O)(=O)N1CCOCC1)c1cccs1,3.9,-0.1,-8.3,6.3*,-0.1,-11.8
CCC(C)c1ccccc1OCCON1C(=O)CCC1=O (stereo not drawn),7.6,-0.1,-21.1,7.1*,1.7,2.0
COCCNCc1nc2c(c(=O)n(C)c(=O)n2C)n1Cc1ccccc1Cl,-3.7,-0.1,-4.1,5.1*,0.4,15.4
Cc1cccc(NC(=O)CCc2ccccc2)c1,-21.7,0.3,2.5,7.8*,-0.5,-1.3
Cc1cc(C(C)(C)C)cc(S(=O)(=O)N2CCOCC2)c1C,5.4,0.3,7.3,-0.8,/,/
CCSC(=N)N,11.7,0.1,-4.5,7.1*!,-0.4,4.2
Cc1ccc(C(c2nnnn2CC2CCCO2)N2CCN(c3ccccc3)CC2)cc1 (stereo not drawn),1.8,0.7,13.9,-2.0,/,/
